This is an account of results in ChEMBL document CHEMBL1961873, “Compounds: GSK PKIS; Assays: Nanosyn kinase panel” (2012).

In assay [1] the target is T1, Inhibitor of nuclear factor kappa-B kinase subunit epsilon (Homo sapiens) (UniProt Q14164).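 Also: reported values are averaged percent inhibition figures against human IKKε.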
T1 sequence (whole entry): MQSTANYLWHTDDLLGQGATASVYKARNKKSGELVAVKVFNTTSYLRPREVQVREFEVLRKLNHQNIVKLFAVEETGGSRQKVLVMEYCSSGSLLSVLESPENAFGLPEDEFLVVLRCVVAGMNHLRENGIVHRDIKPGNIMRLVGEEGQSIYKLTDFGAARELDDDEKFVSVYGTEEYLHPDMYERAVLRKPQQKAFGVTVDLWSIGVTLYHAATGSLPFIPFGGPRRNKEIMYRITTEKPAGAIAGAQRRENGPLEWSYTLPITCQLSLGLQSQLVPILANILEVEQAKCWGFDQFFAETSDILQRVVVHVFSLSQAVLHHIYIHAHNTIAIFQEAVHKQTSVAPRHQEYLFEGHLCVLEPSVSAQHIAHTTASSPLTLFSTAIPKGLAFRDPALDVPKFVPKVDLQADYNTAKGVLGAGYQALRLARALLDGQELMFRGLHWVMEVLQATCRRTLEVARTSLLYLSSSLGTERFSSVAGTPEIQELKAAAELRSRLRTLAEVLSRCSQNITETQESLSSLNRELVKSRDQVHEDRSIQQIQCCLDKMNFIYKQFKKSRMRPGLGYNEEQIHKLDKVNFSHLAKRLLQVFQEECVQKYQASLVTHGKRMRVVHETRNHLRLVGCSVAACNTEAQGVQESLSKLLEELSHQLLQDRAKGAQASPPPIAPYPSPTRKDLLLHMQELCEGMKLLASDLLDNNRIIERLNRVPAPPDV
To be noted: at 1 µM.

Assay [2] addresses T2, Serine/threonine-protein kinase Nek1 (Homo sapiens) (UniProt Q96PY6).
T2 sequence (whole entry): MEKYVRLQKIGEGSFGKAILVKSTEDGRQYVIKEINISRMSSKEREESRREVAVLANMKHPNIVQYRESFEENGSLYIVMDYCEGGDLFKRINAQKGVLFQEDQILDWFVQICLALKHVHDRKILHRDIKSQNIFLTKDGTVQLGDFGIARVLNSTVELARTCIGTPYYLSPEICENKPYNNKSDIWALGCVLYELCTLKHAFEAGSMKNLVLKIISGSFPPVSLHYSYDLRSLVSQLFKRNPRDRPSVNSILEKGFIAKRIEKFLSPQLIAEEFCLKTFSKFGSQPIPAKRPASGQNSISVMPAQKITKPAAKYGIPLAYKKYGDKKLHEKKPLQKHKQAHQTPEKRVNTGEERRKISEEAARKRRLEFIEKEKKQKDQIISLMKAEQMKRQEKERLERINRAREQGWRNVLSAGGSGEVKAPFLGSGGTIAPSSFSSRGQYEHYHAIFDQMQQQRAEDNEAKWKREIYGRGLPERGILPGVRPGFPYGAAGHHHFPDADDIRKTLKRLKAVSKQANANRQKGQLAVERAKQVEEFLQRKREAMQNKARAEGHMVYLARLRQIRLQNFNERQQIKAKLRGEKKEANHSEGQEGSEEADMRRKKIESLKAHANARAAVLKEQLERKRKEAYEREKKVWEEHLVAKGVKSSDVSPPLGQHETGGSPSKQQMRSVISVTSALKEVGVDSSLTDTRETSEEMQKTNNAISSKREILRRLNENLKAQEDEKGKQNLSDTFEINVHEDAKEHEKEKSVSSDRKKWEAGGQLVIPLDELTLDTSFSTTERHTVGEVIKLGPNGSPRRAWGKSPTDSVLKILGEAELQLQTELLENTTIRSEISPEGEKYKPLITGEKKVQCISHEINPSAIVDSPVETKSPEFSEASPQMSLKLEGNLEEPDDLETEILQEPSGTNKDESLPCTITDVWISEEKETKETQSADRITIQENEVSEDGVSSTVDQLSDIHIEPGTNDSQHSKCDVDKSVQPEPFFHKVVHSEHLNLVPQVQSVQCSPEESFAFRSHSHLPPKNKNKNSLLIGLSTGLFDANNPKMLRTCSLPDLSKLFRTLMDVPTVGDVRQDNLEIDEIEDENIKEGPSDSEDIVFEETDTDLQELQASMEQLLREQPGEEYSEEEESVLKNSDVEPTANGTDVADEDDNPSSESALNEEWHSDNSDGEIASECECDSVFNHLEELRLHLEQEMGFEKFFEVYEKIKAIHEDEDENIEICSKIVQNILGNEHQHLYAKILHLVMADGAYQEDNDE
To be noted: at 0.1 µM.

Assay [3] has as its target T2, Serine/threonine-protein kinase Nek1 (Homo sapiens). To be noted: at 1 µM.
Assay [4] addresses T3, Serine/threonine-protein kinase Nek2 (Homo sapiens) (UniProt P51955).
T3 sequence (whole entry): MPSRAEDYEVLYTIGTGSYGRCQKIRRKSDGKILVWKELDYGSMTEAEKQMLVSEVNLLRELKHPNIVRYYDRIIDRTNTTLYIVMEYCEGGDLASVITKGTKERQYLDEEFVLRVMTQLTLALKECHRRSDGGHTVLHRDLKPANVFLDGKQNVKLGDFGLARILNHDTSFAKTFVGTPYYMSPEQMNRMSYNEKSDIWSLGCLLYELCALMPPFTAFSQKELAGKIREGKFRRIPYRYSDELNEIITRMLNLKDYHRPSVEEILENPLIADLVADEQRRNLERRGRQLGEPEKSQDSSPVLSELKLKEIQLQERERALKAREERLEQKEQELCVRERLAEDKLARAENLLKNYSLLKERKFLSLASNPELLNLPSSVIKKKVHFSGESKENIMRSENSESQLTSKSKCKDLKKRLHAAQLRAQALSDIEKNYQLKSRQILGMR
To be noted: at 0.1 µM.

The target of assay [5] is T3, Serine/threonine-protein kinase Nek2 (Homo sapiens). Conditions: at 1 µM.
Assay [6] has as its target Serine/threonine-protein kinase Nek6 (Homo sapiens) (UniProt Q9HC98). Conditions: at 0.1 µM.
The target is the same in assay [7]. To be noted: at 1 µM.
Assay [8] addresses Serine/threonine-protein kinase Nek7 (Homo sapiens) (UniProt Q8TDX7). To be noted: at 0.1 µM.
The target is the same in assay [9]. To be noted: at 1 µM.
The target in assay [10] is T4, Serine/threonine-protein kinase Nek9 (Homo sapiens) (UniProt Q8TD19).
T4 sequence (whole entry): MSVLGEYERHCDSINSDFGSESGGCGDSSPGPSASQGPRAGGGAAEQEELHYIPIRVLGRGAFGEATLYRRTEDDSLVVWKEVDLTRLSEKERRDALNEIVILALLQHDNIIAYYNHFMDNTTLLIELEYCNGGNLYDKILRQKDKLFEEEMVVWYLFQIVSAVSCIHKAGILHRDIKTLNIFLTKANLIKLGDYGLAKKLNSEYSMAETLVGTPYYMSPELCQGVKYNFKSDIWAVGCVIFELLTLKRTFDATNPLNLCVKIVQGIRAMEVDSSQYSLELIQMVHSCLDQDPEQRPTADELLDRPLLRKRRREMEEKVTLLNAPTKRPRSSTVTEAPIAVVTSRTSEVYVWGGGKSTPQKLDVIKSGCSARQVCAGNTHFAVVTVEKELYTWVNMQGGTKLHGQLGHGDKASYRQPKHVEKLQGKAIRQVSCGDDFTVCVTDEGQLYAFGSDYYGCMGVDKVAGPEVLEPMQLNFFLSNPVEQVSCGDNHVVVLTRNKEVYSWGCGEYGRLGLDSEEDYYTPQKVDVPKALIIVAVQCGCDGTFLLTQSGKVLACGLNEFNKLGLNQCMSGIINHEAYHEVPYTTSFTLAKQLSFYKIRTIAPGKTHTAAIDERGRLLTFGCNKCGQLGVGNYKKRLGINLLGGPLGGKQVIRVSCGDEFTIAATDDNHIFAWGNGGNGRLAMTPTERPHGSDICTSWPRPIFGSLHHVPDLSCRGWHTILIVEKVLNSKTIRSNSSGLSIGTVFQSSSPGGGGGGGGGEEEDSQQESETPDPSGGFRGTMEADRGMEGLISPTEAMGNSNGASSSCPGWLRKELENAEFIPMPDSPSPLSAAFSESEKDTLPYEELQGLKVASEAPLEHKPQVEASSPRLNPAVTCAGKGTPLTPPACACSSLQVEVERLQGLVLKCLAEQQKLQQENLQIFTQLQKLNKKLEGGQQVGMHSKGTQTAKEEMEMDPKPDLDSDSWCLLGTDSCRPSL
Conditions: at 0.1 µM.

Assay [11] concerns the target T4, Serine/threonine-protein kinase Nek9 (Homo sapiens). To be noted: at 1 µM.
In assay [12] the target is Serine/threonine-protein kinase PLK1 (Homo sapiens) (UniProt P53350). To be noted: at 0.1 µM.
The target is the same in assay [13]. To be noted: at 1 µM.
Assay [14] concerns the target T5, Dual specificity protein kinase TTK (Homo sapiens) (UniProt P33981).
T5 sequence (whole entry): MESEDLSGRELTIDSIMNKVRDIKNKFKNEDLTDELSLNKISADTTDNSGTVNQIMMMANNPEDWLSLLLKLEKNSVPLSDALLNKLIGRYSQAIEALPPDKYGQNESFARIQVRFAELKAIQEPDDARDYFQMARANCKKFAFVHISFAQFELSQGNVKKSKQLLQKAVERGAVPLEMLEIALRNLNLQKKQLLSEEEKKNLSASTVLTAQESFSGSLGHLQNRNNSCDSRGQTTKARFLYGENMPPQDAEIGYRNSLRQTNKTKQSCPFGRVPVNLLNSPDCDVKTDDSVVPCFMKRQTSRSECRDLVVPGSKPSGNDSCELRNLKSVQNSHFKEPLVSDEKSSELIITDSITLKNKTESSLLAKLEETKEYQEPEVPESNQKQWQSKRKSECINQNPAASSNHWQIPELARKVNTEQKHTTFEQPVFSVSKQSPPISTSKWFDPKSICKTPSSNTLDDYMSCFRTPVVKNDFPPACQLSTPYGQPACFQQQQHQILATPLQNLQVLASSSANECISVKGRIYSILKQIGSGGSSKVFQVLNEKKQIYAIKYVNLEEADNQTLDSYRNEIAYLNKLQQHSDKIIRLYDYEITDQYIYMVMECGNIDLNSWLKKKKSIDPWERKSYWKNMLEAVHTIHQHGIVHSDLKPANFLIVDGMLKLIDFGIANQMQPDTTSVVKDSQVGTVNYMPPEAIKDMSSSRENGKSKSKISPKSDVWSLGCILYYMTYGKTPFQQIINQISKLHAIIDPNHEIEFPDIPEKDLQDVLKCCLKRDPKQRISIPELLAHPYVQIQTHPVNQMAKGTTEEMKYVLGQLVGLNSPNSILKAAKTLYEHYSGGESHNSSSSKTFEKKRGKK
Conditions: at 0.1 µM.

Assay [15] concerns T6, Receptor-type tyrosine-protein kinase FLT3 (Homo sapiens), P36888 [D835Y].
T6 sequence (whole entry): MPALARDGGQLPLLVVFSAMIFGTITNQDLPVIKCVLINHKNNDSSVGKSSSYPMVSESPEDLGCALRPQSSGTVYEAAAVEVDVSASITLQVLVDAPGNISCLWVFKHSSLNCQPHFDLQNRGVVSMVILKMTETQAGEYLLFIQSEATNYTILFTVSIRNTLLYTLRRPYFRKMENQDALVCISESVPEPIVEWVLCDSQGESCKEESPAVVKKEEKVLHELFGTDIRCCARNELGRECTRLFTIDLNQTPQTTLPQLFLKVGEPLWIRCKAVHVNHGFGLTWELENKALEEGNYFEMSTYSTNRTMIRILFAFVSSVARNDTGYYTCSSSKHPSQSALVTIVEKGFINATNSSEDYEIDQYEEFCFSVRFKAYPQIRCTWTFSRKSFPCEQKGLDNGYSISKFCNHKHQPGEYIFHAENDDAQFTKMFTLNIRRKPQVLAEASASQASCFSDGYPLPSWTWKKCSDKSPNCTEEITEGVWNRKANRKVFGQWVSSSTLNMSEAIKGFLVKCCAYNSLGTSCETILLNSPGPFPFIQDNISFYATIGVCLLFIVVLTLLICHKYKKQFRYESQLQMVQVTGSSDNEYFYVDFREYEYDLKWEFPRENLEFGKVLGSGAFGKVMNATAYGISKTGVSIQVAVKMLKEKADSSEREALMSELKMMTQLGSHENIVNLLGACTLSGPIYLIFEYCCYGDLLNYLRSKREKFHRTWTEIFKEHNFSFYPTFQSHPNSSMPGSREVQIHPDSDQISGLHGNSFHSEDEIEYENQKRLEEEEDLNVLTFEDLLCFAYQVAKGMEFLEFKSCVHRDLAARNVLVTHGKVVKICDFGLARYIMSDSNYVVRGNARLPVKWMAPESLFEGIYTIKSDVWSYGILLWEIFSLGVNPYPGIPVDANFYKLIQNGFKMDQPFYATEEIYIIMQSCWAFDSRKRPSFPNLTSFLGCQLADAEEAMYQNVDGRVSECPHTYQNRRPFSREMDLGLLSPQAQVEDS
Conditions: at 1 µM.

For assay [16], the target named is Vascular endothelial growth factor receptor 3 (Homo sapiens) (UniProt P35916). Conditions: at 0.1 µM.
For assay [17] the target is unchanged. To be noted: at 1 µM.
Assay [18] deals with Macrophage colony-stimulating factor 1 receptor (Homo sapiens) (UniProt P07333). Conditions: at 0.1 µM.
The target is the same in assay [19]. To be noted: at 1 µM.
Assay [20] concerns the target Tyrosine-protein kinase Fyn (Homo sapiens) (UniProt P06241). To be noted: at 0.1 µM.

Chain of Macrophage colony-stimulating factor 1 receptor (Homo sapiens) (P07333 whole entry): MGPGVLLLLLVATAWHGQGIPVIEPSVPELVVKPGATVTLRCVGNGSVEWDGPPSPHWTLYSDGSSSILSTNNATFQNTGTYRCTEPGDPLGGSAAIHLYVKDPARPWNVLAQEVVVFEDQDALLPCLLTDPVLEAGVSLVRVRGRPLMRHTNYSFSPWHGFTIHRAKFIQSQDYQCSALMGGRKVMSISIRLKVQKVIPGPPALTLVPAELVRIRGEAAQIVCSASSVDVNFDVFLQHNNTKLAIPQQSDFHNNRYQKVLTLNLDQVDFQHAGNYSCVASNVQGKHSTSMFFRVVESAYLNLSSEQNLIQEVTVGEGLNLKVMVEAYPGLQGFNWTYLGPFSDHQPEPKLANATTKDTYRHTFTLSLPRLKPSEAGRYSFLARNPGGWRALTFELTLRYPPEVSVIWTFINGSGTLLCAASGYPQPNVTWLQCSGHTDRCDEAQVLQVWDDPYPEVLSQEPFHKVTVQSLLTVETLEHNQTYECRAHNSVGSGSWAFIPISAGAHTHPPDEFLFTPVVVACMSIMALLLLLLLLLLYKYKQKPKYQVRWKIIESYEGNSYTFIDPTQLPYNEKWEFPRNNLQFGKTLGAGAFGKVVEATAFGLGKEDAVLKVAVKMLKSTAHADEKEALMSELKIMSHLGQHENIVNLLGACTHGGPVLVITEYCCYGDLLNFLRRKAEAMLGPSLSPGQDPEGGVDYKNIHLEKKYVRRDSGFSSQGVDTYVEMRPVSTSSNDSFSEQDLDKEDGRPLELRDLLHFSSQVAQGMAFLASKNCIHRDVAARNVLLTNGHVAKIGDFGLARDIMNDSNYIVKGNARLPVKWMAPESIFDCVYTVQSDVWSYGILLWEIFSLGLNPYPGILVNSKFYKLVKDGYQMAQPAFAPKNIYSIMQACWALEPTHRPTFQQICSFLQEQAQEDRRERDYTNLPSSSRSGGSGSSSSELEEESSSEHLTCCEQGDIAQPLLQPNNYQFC
Chain of Serine/threonine-protein kinase Nek6 (Homo sapiens) (Q9HC98 whole entry): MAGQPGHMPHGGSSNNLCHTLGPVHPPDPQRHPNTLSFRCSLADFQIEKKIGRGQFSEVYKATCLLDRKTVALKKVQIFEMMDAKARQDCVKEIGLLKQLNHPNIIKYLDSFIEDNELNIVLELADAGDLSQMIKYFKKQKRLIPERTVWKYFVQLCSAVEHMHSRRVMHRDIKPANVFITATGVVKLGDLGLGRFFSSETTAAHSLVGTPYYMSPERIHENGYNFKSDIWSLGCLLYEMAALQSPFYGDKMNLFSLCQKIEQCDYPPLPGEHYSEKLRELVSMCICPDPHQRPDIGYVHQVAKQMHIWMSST
Chain of Serine/threonine-protein kinase Nek7 (Homo sapiens) (Q8TDX7 whole entry, looked up): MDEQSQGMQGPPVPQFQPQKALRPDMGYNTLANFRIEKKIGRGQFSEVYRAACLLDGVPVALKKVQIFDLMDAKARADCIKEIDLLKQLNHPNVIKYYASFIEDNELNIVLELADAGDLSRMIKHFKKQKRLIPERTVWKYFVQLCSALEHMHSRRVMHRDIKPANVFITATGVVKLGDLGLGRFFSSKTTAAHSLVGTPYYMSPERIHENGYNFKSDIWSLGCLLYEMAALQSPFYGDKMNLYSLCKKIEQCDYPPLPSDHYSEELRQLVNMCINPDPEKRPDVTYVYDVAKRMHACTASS
Chain of Vascular endothelial growth factor receptor 3 (Homo sapiens) (P35916 whole entry): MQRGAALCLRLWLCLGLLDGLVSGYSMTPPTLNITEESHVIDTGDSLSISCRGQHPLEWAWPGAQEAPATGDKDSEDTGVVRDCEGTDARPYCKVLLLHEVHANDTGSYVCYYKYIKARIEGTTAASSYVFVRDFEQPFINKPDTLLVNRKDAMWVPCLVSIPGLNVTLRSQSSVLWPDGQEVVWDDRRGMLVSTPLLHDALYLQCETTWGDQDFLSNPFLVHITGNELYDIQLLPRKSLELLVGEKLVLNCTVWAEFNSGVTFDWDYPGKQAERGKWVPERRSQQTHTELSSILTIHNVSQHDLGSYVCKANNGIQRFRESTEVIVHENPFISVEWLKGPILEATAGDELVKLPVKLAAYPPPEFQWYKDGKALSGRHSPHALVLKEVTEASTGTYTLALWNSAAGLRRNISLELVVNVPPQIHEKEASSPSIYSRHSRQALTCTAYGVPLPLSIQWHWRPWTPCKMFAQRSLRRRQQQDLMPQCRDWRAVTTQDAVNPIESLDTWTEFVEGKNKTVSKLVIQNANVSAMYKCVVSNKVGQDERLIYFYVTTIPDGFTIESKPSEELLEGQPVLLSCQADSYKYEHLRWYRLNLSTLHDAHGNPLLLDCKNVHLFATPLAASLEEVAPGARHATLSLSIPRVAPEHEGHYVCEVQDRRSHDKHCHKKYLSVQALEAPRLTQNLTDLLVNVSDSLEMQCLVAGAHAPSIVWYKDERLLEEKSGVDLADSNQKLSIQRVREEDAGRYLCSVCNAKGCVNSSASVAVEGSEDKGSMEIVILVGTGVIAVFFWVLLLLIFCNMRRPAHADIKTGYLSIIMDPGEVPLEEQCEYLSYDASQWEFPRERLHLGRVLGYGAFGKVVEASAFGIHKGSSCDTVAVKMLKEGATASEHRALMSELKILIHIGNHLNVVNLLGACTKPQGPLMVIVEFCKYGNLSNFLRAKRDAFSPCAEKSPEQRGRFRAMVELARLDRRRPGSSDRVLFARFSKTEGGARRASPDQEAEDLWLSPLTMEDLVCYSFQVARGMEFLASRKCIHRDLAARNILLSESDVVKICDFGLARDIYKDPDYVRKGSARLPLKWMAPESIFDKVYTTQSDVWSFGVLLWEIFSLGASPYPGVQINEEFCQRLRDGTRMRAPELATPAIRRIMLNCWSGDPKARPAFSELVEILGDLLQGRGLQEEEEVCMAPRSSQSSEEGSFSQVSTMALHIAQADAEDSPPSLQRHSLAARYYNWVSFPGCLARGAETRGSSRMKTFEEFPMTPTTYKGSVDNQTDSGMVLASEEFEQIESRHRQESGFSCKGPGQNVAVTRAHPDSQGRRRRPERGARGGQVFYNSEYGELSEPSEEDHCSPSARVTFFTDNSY
Chain of Serine/threonine-protein kinase PLK1 (Homo sapiens) (P53350 whole entry): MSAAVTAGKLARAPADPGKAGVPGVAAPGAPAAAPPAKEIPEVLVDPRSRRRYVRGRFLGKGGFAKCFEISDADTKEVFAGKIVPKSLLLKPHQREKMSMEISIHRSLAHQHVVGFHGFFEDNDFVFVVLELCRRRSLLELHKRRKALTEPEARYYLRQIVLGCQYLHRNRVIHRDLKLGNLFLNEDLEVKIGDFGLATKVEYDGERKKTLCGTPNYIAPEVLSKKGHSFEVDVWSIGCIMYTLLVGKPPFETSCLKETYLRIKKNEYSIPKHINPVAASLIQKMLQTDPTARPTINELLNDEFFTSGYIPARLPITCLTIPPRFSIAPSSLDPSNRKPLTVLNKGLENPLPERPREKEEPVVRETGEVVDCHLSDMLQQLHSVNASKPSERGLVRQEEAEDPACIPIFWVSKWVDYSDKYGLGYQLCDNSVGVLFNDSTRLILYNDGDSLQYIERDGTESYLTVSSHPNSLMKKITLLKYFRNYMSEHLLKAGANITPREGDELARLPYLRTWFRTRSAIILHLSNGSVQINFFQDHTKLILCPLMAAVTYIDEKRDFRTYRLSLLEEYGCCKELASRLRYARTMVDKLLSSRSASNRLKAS
Chain of Tyrosine-protein kinase Fyn (Homo sapiens) (P06241 2-537 limits assumed): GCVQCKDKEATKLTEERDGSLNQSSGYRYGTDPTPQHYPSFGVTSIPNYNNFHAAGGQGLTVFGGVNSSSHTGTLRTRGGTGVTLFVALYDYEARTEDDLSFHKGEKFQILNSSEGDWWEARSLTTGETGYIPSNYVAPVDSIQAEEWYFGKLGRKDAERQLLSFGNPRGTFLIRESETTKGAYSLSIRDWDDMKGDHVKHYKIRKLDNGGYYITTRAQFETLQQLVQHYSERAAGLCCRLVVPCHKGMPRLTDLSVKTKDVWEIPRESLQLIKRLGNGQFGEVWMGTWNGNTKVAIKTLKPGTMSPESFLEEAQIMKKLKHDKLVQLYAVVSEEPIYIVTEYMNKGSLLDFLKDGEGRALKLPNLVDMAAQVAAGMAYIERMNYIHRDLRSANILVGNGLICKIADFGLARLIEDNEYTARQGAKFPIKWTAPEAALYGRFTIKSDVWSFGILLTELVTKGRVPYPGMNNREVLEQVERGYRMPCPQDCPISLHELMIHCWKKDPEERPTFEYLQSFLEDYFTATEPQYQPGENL

As to `O=S(=O)(CCOCc1ccc(-c2ccc3ncnc(Nc4ccc(OCc5cccc(F)c5)c(Cl)c4)c3c2)o1)c1ccccc1`, the inhibition was found to be 0.73% in assay [1]; 1.11% in assay [2]; 1.59% in assay [3]; 3.36% in [4]; 2.18% in [5]; 0.77% in [6]. In addition, the inhibition in [7] came to 0.7%; in assay [8] it was 1.66%; in assay [9] it was 5.83%; in assay [10], 5%; in assay [11], 0.79%; in assay [12], 2.52%. Further, the inhibition is 2.68% in [13]; 6.45% in assay [14]; -7.19% in [15]; 5.04% in assay [16]; 14% in assay [17]; -1.86% in assay [18]. The inhibition in assay [19] was found to be 7.49%; in [20], 2.16%.

Consider `Cc1ccc2c(-c3ccnc(Nc4cccc(C(F)(F)F)c4)n3)c(-c3ccccc3)nn2n1`, for which the inhibition in [1] came out at 6.22%; in assay [2], 3.11%; in assay [3] it was 2.67%; in assay [4], 6.28%; in assay [5] it was 3.74%; in assay [6], 6.41%. In addition, the inhibition worked out at 1.67% in assay [7]; 0.74% in assay [8]; 5.29% in assay [9]; 8.93% in assay [10]; 7.33% in assay [11]; 7.39% in assay [12]. Besides, the inhibition in assay [13] worked out at 6.37%; in assay [14], 10.5%; in assay [15] it was 1.38%; in assay [16], 4.59%; in [17], 24.9%; in assay [18], 1.77%. In addition, the inhibition in [19] is 23.1%; in assay [20] it was 15.6%.

The inhibition is the relative decrease from the control value, in per cent.
